L3MBTL1 inh = inhibitors of human L3MBTL1. AlphaScreen L3MBTL1–H3K9me1 peptide binding. Potency, µM (highest dose often 57.1 µM), for the others: top-dose activity, negative = inhibition, actives largely listed as inhibitors. actives 0.66% (n = 230,000). AID 485360; note: % is set by controls: 0 for no effect and ±100 for the full control effect; nearly all actives have a fitted effect of over 60% in size
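L3MBTL1 (50 nM) pre-complexed 30 min with biotinylated H3(1-15)K9me1 peptide (75 nM), then compounds added for 30 min at room temperature; AlphaScreen streptavidin donor/nickel chelate acceptor beads (10 ug/mL final) read after 30 min dark incubation.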
JMJD2A Tudor = inhibitors of human JMJD2A Tudor domain | O75164 | AlphaScreen JMJD2A-Tudor / H3K4me3 peptide binding | Potency, µM (highest dose often 114 µM), without a hit: top-dose activity change, negative = inhibition, actives largely listed as inhibitors | actives 4.4% (n = 390,000); note: % is set by controls: 0 for no effect and ±100 for the full control effect; nearly all actives have a fitted effect of over 50% in size
BAZ2B block = inhibitors of human BAZ2B bromodomain; Q9UIF8; AlphaScreen BAZ2B-H3K14Ac peptide displacement; Potency, µM (series often up to 114 µM), for inactives: at the top dose activity change, negative = inhibition, hits mostly inhibitors; actives 4.4% (n = 360,000); AID 504333; note: % is set by controls: 0 for no effect and ±100 for the full control effect; nearly all actives have a fitted effect of over 60% in size
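AlphaScreen luminescence quantifies BAZ2B engagement of H3K14Ac peptide; the protein and biotinylated peptide are both at 50 nM final, buffer PBS pH 7.4 with 0.01% Tween-20, all steps at room temperature.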
HP1b binding inh = inhibitors of HP1-beta chromodomain binding to methylated histone tails; Potency, µM (top dose mostly 114 µM), inactives show at the highest dose activity change, negative = inhibition, hits mostly inhibitors; P83916; AID 540317; actives 0.56% (n = 390,000); AlphaScreen HP1-beta / biotin-H3K9me3 peptide binding; note: nearly all actives have a fitted effect of over 70% in size
Target sequence (P83916 whole entry, looked up): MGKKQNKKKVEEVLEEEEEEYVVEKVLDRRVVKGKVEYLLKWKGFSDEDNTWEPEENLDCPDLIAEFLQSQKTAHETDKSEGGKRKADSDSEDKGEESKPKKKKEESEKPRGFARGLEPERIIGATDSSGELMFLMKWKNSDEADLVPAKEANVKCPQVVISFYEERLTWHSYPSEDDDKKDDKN
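HP1-beta protein (50 nM final) preincubated 30 min at room temperature with biotinylated H3(1-18)K9me3 peptide (50 nM) in PBS pH 7.4, 0.01% Tween-20, then compound added for 30 min. AlphaScreen streptavidin donor/nickel chelate acceptor beads (10 ug/mL final), 30 min dark, luminescence read.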
G9a block = blocks human histone lysine methyltransferase G9a; Q96KQ7; G9a H3K9 monomethylation, AlphaScreen, 2 h; Potency, µM (series often up to 102 µM), inactives show at the top dose activity, negative = inhibition, usual class: inhibitors; actives 8.8% (n = 350,000); note: % is set by controls: 0 for no effect and ±100 for the full control effect; nearly all actives have a fitted effect of over 75% in size
Target sequence (Q96KQ7 913-1193 limits assumed): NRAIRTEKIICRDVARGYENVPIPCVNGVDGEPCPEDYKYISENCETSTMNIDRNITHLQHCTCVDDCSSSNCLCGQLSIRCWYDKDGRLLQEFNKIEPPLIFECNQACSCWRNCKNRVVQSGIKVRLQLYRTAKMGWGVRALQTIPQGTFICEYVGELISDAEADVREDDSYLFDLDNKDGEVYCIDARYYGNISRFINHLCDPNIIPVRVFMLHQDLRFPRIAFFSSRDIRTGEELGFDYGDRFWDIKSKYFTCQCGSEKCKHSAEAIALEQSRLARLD
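Quantitative HTS format: methyltransferase activity on a biotin-tagged H3K9 peptide is measured by AlphaScreen, using a rabbit anti-monomethyl-H3K9 antibody with streptavidin donor and anti-IgG acceptor beads. Final levels are 20 nM enzyme, 500 nM peptide, 20 uM SAM; 2 h RT.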
An asterisk follows results filed as active; [ ] = another dose, or the depositor's remark. The list is not random: actives were taken first. Their share in the collection is about 11%. Calls come from the whole dose curve; as a rule, active = well fitted inhibition curve with a large enough effect; inconclusive = small, poorly fitted or top-dose-only effect; inactive = no such curve, though single readings can be large or run the other way. Potency is the fitted concentration of half-maximal effect.

What do the screens show for `CC(=O)OCCn1c2nc(=O)[nH]c(=O)c-2nc2cc(C)c(C)cc21`?
L3MBTL1 inh: -10%; JMJD2A Tudor: -24%; BAZ2B block: 7%; HP1b binding inh: 27%; G9a block: -23%

How did CCOC(=O)C(=NC1CCS(=O)(=O)C1)NNc1ccc(Br)cc1 (centres undefined) do in these assays?
L3MBTL1 inh: -12%; JMJD2A Tudor: inconclusive; BAZ2B block: inconclusive; HP1b binding inh: 14%; G9a block: 10µM*

What do the screens show for `CCN(CCNC(=O)c1ccc(C#N)cc1)c1cccc(C)c1`?
JMJD2A Tudor: -31%; BAZ2B block: -24%; HP1b binding inh: -13%; G9a block: 13µM*

How did Cn1cccc1C(=O)N1CCC2(CC1)CN(C(=O)Nc1cccc(C#N)c1)C2 do in these assays?
G9a block: -5%[12.7 µM]

Results for Cc1ccc(C)c(N2C(=N)S/C(=C\c3ccc(-c4ccccc4C(=O)O)o3)C2=O)c1 ?
L3MBTL1 inh: inconclusive; JMJD2A Tudor: 32µM*; BAZ2B block: 20µM*; HP1b binding inh: -38%; G9a block: 2.2µM*

Results for COc1cccc(C2C(C(=O)c3ccc(C)o3)=C(O)C(=O)N2c2cc(C)on2)c1 (centres undefined) ?
JMJD2A Tudor: -12%; BAZ2B block: inconclusive; HP1b binding inh: 12%; G9a block: 45µM*

How did CCOC(=O)CNC(=O)CSc1nnc(-c2ccco2)n1Cc1ccco1 do in these assays?
L3MBTL1 inh: 29%; JMJD2A Tudor: 28µM*; BAZ2B block: -4%; HP1b binding inh: 28%; G9a block: 28µM*

What do the screens show for `O=[N+]([O-])c1ccc(O)c(C=Nc2cccc3ncccc23)c1`?
JMJD2A Tudor: -18%; BAZ2B block: -26%; HP1b binding inh: 30%; G9a block: 13%[59 µM]

Results for COc1ccc(NC(=S)NCc2ccc(S(N)(=O)=O)cc2)cc1OC ?
JMJD2A Tudor: inconclusive; BAZ2B block: -9%; HP1b binding inh: 37%; G9a block: inconclusive

How did O=C(CSc1nnc(-c2ccco2)o1)c1ccccc1 do in these assays?
L3MBTL1 inh: inconclusive; JMJD2A Tudor: -24%; BAZ2B block: 12%; HP1b binding inh: -9%; G9a block: 45%[59 µM]

How did COc1ccc(-n2c(SCc3ccccc3F)nc3c([nH]c4ccccc43)c2=O)cc1OC do in these assays?
JMJD2A Tudor: -17%; BAZ2B block: -3%; HP1b binding inh: 11%[57 µM]; G9a block: 11%[59 µM]

Results for Cc1cc(=O)oc2cc(NC(=O)C(C)Oc3ccc(F)cc3)ccc12 (centres undefined) ?
L3MBTL1 inh: -1%; JMJD2A Tudor: -19%; BAZ2B block: 6%; HP1b binding inh: 10%; G9a block: 45µM*

Results for COc1cc(CN2CCc3ccccc3C2)cc([N+](=O)[O-])c1O ?
L3MBTL1 inh: -22%; JMJD2A Tudor: 22µM*; BAZ2B block: inconclusive; HP1b binding inh: inconclusive; G9a block: 8.9µM*

What do the screens show for `O=C(Nc1ccc2c(c1)OCO2)c1cc(-c2ccncc2)nc2ccccc12`?
JMJD2A Tudor: inconclusive; BAZ2B block: inconclusive; HP1b binding inh: inconclusive; G9a block: 50µM*

What do the screens show for `O=C(NCCCn1ccnc1)c1cccc(Cl)c1`?
JMJD2A Tudor: 0%; BAZ2B block: -17%; HP1b binding inh: 14%; G9a block: -8%

How did COCCNC(=O)c1cc(S(=O)(=O)N2CCOCC2)ccc1SCc1cccc(OC)c1OC do in these assays?
JMJD2A Tudor: -3%; BAZ2B block: 4%; HP1b binding inh: 42%; G9a block: 28µM*

What do the screens show for `O=C(Nc1ccc2nc(-c3ccco3)[nH]c2c1)c1cccs1`?
L3MBTL1 inh: -11%; JMJD2A Tudor: -16%; BAZ2B block: inconclusive; HP1b binding inh: 17%; G9a block: 14µM*

How did CCOC(=O)c1cnc(SCC(=O)Nc2ccc3c(c2)OCCO3)nc1N do in these assays?
JMJD2A Tudor: -21%; BAZ2B block: -3%; HP1b binding inh: 16%; G9a block: 9%[2.33 µM]

How did O=C(Nc1n[nH]c(=S)s1)c1ccco1 do in these assays?
L3MBTL1 inh: -15%; JMJD2A Tudor: 3.5µM*; BAZ2B block: inconclusive; HP1b binding inh: inconclusive; G9a block: 1.4µM*

Results for COc1ccc2c(=O)c3c(=O)n(Cc4ccco4)c(-c4ccco4)nc3oc2c1 ?
JMJD2A Tudor: inconclusive; BAZ2B block: inconclusive; HP1b binding inh: 0%; G9a block: 18µM*

How did COc1ccc(NC(=O)CC2C(=O)N(c3ccc(C)cc3)C(=O)N2C2CCCC2)cc1 (centres undefined) do in these assays?
JMJD2A Tudor: -23%; BAZ2B block: -15%; HP1b binding inh: 18%; G9a block: -10%[59 µM]

What do the screens show for `COc1ccccc1C(=O)N1CCN(Cc2c[nH]c3ccccc23)CC1`?
JMJD2A Tudor: 18µM*; BAZ2B block: 50µM*; HP1b binding inh: inconclusive; G9a block: -20%

Results for COc1ccccc1CNC(=O)C1CCCN(c2nc3ccccc3n3cccc23)C1 (centres undefined) ?
JMJD2A Tudor: -18%; BAZ2B block: -13%; HP1b binding inh: 37%; G9a block: -6%[59 µM]

Results for CC12CCCCC1N(O)C(=O)C(=O)N2O (centres undefined) ?
L3MBTL1 inh: 10%; JMJD2A Tudor: 79µM*; BAZ2B block: inconclusive; HP1b binding inh: 4%; G9a block: inconclusive

How did C/C(=N\Nc1ccc(Cl)c(Cl)c1)c1ccc(-n2ccnc2)cc1 do in these assays?
L3MBTL1 inh: -16%; JMJD2A Tudor: -31%; BAZ2B block: inconclusive; HP1b binding inh: 13%; G9a block: 11µM*

How did O=C(CN1CCN(Cc2ccccc2)CC1)c1c[nH]c2ccccc12 do in these assays?
L3MBTL1 inh: -1%; JMJD2A Tudor: 2%[11.4 µM]; BAZ2B block: -5%; HP1b binding inh: 55%; G9a block: 40µM*

How did CCCc1nnc(SCC(=O)Nc2ccc(NC(C)=O)cc2)n1-n1cccc1 do in these assays?
L3MBTL1 inh: 4%; JMJD2A Tudor: 0%; BAZ2B block: 13%; HP1b binding inh: 20%; G9a block: 2%[0.501 µM]

What do the screens show for `CCn1c(C(C)NC(=O)c2ccccc2C)n[nH]c1=S` (centres undefined)?
L3MBTL1 inh: 9%; JMJD2A Tudor: inconclusive; BAZ2B block: -12%; HP1b binding inh: 45%

How did O=C(Nc1nc2ccccc2c(=O)s1)c1ccc(F)cc1Cl do in these assays?
JMJD2A Tudor: -13%; BAZ2B block: 6%; HP1b binding inh: 17%; G9a block: 71µM*

How did CC(C)Oc1ccc(S(=O)(=O)N2CCOCC2)cc1NC(=O)Cc1c(F)cccc1Cl do in these assays?
L3MBTL1 inh: -7%; JMJD2A Tudor: -13%; BAZ2B block: 11%; HP1b binding inh: 26%; G9a block: -44%

What do the screens show for `CCOc1cc(OCC)cc(C(=O)NCc2ccco2)c1`?
L3MBTL1 inh: -4%; JMJD2A Tudor: 89µM*; BAZ2B block: inconclusive; HP1b binding inh: -17%; G9a block: 18%

Screens as filed in PubChem.
